Assay outcomes (PubChem BioAssay)
Rows were chosen to be rich in hits. Some 12% of all compounds tested hit in one or more screens of this group.
AMA1-RON2 inh = qHTS for Inhibitors of AMA1-RON; Towards Development of Antimalarial Drug Lead: Primary Screen; 360,000 compounds, 0.2% hits; Plasmodium falciparum AMA1 (3D7) - RON2 peptide interaction; Potency, µM (doses to about 58.2 µM), usual class: inhibitors; AlphaScreen AMA1-biotinylated RON2 peptide binding; AID 720542, 2013; further: nearly all actives have a fitted effect of over 45% in size
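AMA1 (3D7) with his tag at 25 nM final met compounds first, then biotinylated RON2 peptide at 25 nM; detection used donor plus acceptor beads, 10 µg/mL apiece, read by AlphaScreen after 30 min at room temperature.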
Pf growth 96h = Primary qHTS for delayed death inhibitors of the malarial parasite plastid, 96 hour incubation. P. falciparum luciferase reporter growth, 96 h. Potency, µM (doses to about 28.7 µM), most hits filed as inhibitors. 320,000 compounds, 6.9% hits. AID 504834, 2011
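Readout is luminescence from an integrated firefly luciferase in P. falciparum. Red cells, 2% hematocrit and 0.05% parasitemia final, were cultured with compound through two parasite generations (96 hours) at 37 C, 5% CO2.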
NS1 function inh = qHTS Assay for Inhibitors of Influenza NS1 Protein Function; Potency, µM (doses to about 46.1 µM); 270,000 compounds, 0.4% hits; calls by dose curve; further: actives are rising curves; nearly all actives have a fitted effect of over 50% in size
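OD600 was taken as the measure of yeast growth restored by compound in an NS1-expressing S. cerevisiae strain. Cells had been washed out of glucose medium and diluted 1:100 into galactose -URA medium, pH 6.0.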
SARS PLpro yeast = qHTS of Yeast-based Assay for SARS-CoV PLP. S. cerevisiae expressing SARS-CoV PLpro, growth rescue. Potency, µM (highest dose often 32.9 µM), usual class: activators. 330,000 compounds, 0.19% hits; calls by dose curve; further: nearly all actives have a fitted effect of over 55% in size
Pf growth 48h = Primary qHTS for delayed death inhibitors of the malarial parasite plastid, 48 hour incubation | 310,000 compounds, 5.9% hits | P. falciparum luciferase growth in erythrocytes, 48 h | Potency, µM (highest dose often 28.7 µM), hits mostly inhibitors
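Luciferase-expressing P. falciparum in infected erythrocytes (2% hematocrit, 0.1% parasitemia final) in RPMI 1640/0.5% Albumax were exposed to compound for 48 hours at 37 C, 5% CO2; growth read as luminescence.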
HCV inh = qHTS Assay for Inhibitors of Hepatitis C Virus (HCV); Huh7.5.1 HCVcc-Cre infection, luciferase reporter, 44 h; Potency, µM (highest dose often 41.8 µM), most hits filed as inhibitors; 340,000 compounds, 3.4% hits; AID 651820, 2012
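Whole-lifecycle infectious HCVcc-Cre system; cells 1,000/well, compound then virus (~0.5 moi) added 4 h after plating, 44 h culture. Luciferase read 15 sec following 15 min substrate incubation, room temp.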
Each line names hits and unclear results; the compound was inactive in the other large screens. Unless noted, the call rests on the fitted dose curve; in most records, active means well fitted curve in the direction sought with a large enough effect; inconclusive means small, poorly fitted or top-dose-only effect, or another doubt; inactive means no such curve, though single readings can be large; an effect the other way counts as inactive or inconclusive.

O=C(NCCc1ccccc1)C1CCCN(S(=O)(=O)c2cccc3nsnc23)C1 (centres undefined)	Pf growth 96h 1.17µM
O=C(NCC(=O)N(Cc1cccs1)C(C(=O)NC1CCCC1)c1cccnc1)c1ccco1 (centres undefined)	none
c1ccc(CCn2nnnc2CN2CCC(n3nnc4ccccc43)CC2)cc1	Pf growth 48h inconclusive
COc1ccc(-c2nn(-c3ccccc3)cc2/C=C/C(=O)NCCCn2ccnc2)cc1OC	Pf growth 96h 10µM, Pf growth 48h 12µM
COc1ccccc1/C=C/c1nc2ccccc2c(=O)o1	none (no result: Pf growth 96h, NS1 function inh, SARS PLpro yeast, Pf growth 48h)
COc1ccc(NC(=O)CN(C)C(=O)/C=C/c2ccc(S(=O)(=O)N3CCCCCC3)cc2)cc1	Pf growth 48h 12µM, HCV inh inconclusive (no result: NS1 function inh, SARS PLpro yeast)
COc1ccc(CCn2c(C)cc(C(=O)CSc3nc(N)cc(=O)[nH]3)c2C)cc1	Pf growth 96h 9.28µM, Pf growth 48h inconclusive, HCV inh 11.2µM
N#Cc1nc(-c2ccc(OCc3ccccc3)cc2)oc1NCCCn1ccnc1	Pf growth 48h 2.9µM, HCV inh inconclusive
O=C(Cn1cnc2cc([N+](=O)[O-])ccc2c1=O)NCCc1ccc(F)cc1	none
c1ccc(Cn2c(CSc3nnnn3-c3ccccc3)nc3ccccc32)cc1	Pf growth 96h 14.7µM, Pf growth 48h inconclusive
Cn1c(=O)oc2cc(NC(=O)CCl)ccc21	Pf growth 96h 6.6µM, Pf growth 48h 5.2µM, HCV inh inconclusive
CC1=C([N+](=O)[O-])C(c2ccccc2Cl)NC(=O)N1C (centres undefined)	Pf growth 48h inconclusive
CCN(CC)c1ccc(/C=N\NC(=O)c2cccc3cc[nH]c23)cc1	HCV inh inconclusive
CC1COC(Cn2c3ccccc3c3ccccc32)O1 (centres undefined)	none
CN(C)S(=O)(=O)c1ccc(Cl)c(NC(=O)COC(=O)c2ccc(O)cc2)c1	none (no result: NS1 function inh)
CCCCOC1CC(c2ccc(OCc3ccc(OC)cc3)c(OC)c2)N(C)O1 (centres undefined)	Pf growth 48h inconclusive, HCV inh inconclusive (no result: NS1 function inh)
C=C(C)C1CC=C(C)CC1 (centres undefined)	none (no result: AMA1-RON2 inh, NS1 function inh, SARS PLpro yeast, HCV inh)
COc1cccc(/C=C2/SC(=S)N(CCCC(=O)Nc3ccc(O)cc3)C2=O)c1	Pf growth 96h inconclusive, Pf growth 48h inconclusive, HCV inh inconclusive
Oc1ccc2ccccc2c1CNc1ccc(Br)cc1	HCV inh 2.51µM
CC1(C)CC(=O)C2=C(C1)Nc1cc3c(cc1C2c1ccc(F)cc1)OCO3 (centres undefined)	Pf growth 96h 5.22µM, Pf growth 48h inconclusive
CCCNC(=O)C1(C)CCCN(Cc2cccc(C#N)c2)C1 (centres undefined)	none (no result: Pf growth 96h, NS1 function inh, SARS PLpro yeast, Pf growth 48h, HCV inh)
O=C(CCNC(=O)c1ccccc1)NCCc1ccc(Cl)cc1	none
CCOc1ccc(CCNC(=O)CCc2c(C)nc3ncnn3c2C)cc1OCC	Pf growth 96h 5.9µM, Pf growth 48h inconclusive
Cc1ccc(OCC(=O)NN=C2c3ccccc3-c3ccccc32)cc1	HCV inh 14µM
OC[C@@H]1CN(Cc2ccc(F)cc2)C[C@H](n2cnc3c(N4CCCC4)ncnc32)O1	none (no result: Pf growth 96h, NS1 function inh, SARS PLpro yeast, Pf growth 48h, HCV inh)
O=C(c1cc(C(=O)NCc2ccc(Cl)cc2)c(=O)n(Cc2ccc(Cl)cc2)c1)c1cc(F)ccc1O	Pf growth 96h 1.47µM, Pf growth 48h 2.94µM, HCV inh inconclusive
CCOC(=O)C(=NCCOC)NNc1cc(Cl)ccc1Cl	NS1 function inh inconclusive, HCV inh inconclusive
OCCN1CCN(c2ncnc3c2sc2nc(N4CCOCC4)c4c(c23)CCC4)CC1	Pf growth 48h 13µM, HCV inh 11µM
Cc1ccc(NC(=O)CN2C(=O)S/C(=C\c3ccc(OCC(=O)O)c(Br)c3)C2=O)cc1	none
Cc1cccc(-c2nc(NCCCN3CCOCC3)c3ccccc3n2)c1	Pf growth 96h 2.94µM, HCV inh inconclusive (no result: Pf growth 48h)
O=C(COc1ccc(NC(=O)c2cccs2)cc1)c1ccc(F)cc1	Pf growth 48h inconclusive
CCCCNc1nc2ccccc2n1CC(=O)N1CCc2ccccc2C1	AMA1-RON2 inh inconclusive, Pf growth 96h 3.7µM, Pf growth 48h 11.7µM
CCN(C(=O)CCS(=O)(=O)c1ccc2c(c1)oc(=O)n2C)c1ccc(OC)cc1	Pf growth 96h 10.4µM
CCCS(=O)(=O)c1c(S(=O)(=O)CCC)c2cnccn2c1C(=O)c1ccc(OC)cc1	Pf growth 96h inconclusive, Pf growth 48h 10.4µM
Cc1nc2cc(C(F)(F)F)ccc2n1C1CCN(CC(=O)NC(C)(C)C)CC1	Pf growth 48h 9.28µM
COc1ccc(Cl)cc1NC(=O)c1nc2nc(C)cc(C(F)F)n2n1	none (no result: Pf growth 48h)
COc1ccccc1N1CCN(C(=O)CSc2nc3ccccc3o2)CC1	none (no result: Pf growth 96h)
Cc1ccc(Cn2ccc(NC(=O)c3cc(-c4ccccc4)on3)n2)cc1	Pf growth 48h 9.28µM
COc1cccc(OC)c1C(=O)Nc1cc2c(cc1N1CCOCC1)n(C)c(=O)n2C	Pf growth 96h inconclusive, Pf growth 48h 8.28µM
Cc1nc(N2CCCCC2)sc1C(=O)c1ccc(SCCO)c([N+](=O)[O-])c1	AMA1-RON2 inh inconclusive, HCV inh 1.1µM (no result: NS1 function inh)
O=C(NC(=S)Nc1cc([N+](=O)[O-])ccc1O)c1cccnc1	Pf growth 96h inconclusive
Cc1ccc(N=C2NC(=O)/C(=C/c3cccnc3)S2)c(C)c1	Pf growth 96h inconclusive, Pf growth 48h inconclusive
CCOC(=O)c1n[nH]n(-c2cc(Cl)cc(Cl)c2)c1=O	Pf growth 48h inconclusive
COc1ccc(OC)c(N2Cc3ccccc3C2=N)c1	Pf growth 96h 5.9µM
CCCCOc1cccc(C(=O)Nc2ccc(NC(=O)c3cccs3)cc2)c1	Pf growth 96h 4.7µM, HCV inh inconclusive
CC(=O)Nc1ccc(NC(=O)CC(c2ccccc2)c2ccccc2)cc1	Pf growth 48h 11.7µM (no result: SARS PLpro yeast)
CC(NC(=O)C(NS(=O)(=O)c1cccs1)C(C)C)c1ccc(S(N)(=O)=O)cc1 (centres undefined)	none (no result: NS1 function inh)
O=S(=O)(O)Sc1ccccc1	none (no result: Pf growth 96h, NS1 function inh, SARS PLpro yeast, Pf growth 48h, HCV inh)
O=C(NNC(=O)c1ccc(F)c(S(=O)(=O)N2CCOCC2)c1)c1ccc([N+](=O)[O-])cc1	none (no result: NS1 function inh)
CC(c1ccccc1)C1CC(=O)N(c2cc(Cl)ccn2)C1=O (centres undefined)	none
COCCN=C1N[C@@H](c2cccc(C(F)(F)F)c2)C(C(=O)OC)=C(C)N1Cc1ccccc1	Pf growth 96h 4.7µM, Pf growth 48h inconclusive
COc1ccc(S(=O)(=O)Nc2ccc(-n3cnnn3)cc2)cc1[N+](=O)[O-]	Pf growth 96h inconclusive (no result: NS1 function inh)
Cc1ccccc1CNS(=O)(=O)c1ccccc1[N+](=O)[O-]	Pf growth 96h 0.66µM
COc1ccc(N(C(=O)CNC(=O)c2ccco2)C(C(=O)NC2CCCC2)c2ccncc2)cc1 (centres undefined)	Pf growth 96h 2.62µM
Cc1nc2cc(C(F)(F)F)ccc2n1C1CCN(Cc2nnnn2Cc2cccs2)CC1	Pf growth 48h 9.28µM
O=C(C1CCCN(S(=O)(=O)c2cccc3nsnc23)C1)N1CC=C(c2ccccc2)CC1 (centres undefined)	NS1 function inh inconclusive, Pf growth 48h inconclusive, HCV inh 12.6µM
Cc1cccc(-c2nc(S(=O)(=O)c3ccc(F)cc3)c(NCCCN3CCOCC3)o2)c1	Pf growth 96h 13.1µM, Pf growth 48h inconclusive
CCc1nnc(SCC(=O)Nc2ccc(N3CCOCC3)cc2)n1C	Pf growth 96h inconclusive
CC(C)Cc1cc(C(=O)N2N=C(C(F)F)CC2(O)C(F)F)c2ccccc2n1 (centres undefined)	Pf growth 96h 6.57µM, Pf growth 48h 13.1µM, HCV inh inconclusive
